# Compound activity as filed in PubChem BioAssay.
# Most compounds without a hit are left out; they make up all but 2.5% or so of the library.
# Cruzain noTriton – qHTS Assay for Promiscuous and Specific Inhibitors of Cruzain (without detergent). Cruzipain (Trypanosoma cruzi), P25779. purified cruzain, Z-FR-AMC fluorescence, no detergent. Potency, µM, for inactives: max response, negative = inhibition, hits mostly inhibitors. 200,000 compounds, 2.3% hits;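 also: plate controls were enzyme without inhibitor for no effect and buffer without enzyme for full effect; nearly all actives have a fitted effect of over 40% in size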
# Target sequence (P25779 123-467 limits assumed): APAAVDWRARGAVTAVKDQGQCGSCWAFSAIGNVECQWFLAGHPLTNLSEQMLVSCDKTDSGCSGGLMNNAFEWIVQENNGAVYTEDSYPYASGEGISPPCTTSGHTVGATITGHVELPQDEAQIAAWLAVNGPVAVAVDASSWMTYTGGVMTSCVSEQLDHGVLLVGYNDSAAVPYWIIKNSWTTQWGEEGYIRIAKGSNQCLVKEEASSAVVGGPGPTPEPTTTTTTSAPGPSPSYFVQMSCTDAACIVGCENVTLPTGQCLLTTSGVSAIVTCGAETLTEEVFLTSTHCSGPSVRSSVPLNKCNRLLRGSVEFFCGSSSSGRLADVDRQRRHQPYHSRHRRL
#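 Purified cruzain at 1.5 nM, pre-incubated 15 min with compound at room temperature in 100 mM sodium acetate pH 5.5, 5 mM DTT, 0.00005% Triton X-100. Reaction started with 2 uM Z-FR-AMC; AMC fluorescence increase over 60 s gives rate.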
# Cruzain inh Det – qHTS Assay for Promiscuous and Specific Inhibitors of Cruzain (with detergent); Potency, µM, without a hit: max response, negative = inhibition, usual class: inhibitors; purified cruzain, Z-FR-AMC fluorescence, 0.01% Triton; 200,000 compounds, 0.43% hits;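 also: plate controls were neutral wells for no effect and buffer without enzyme for full effect; nearly all actives have a fitted effect of over 40% in size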
#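 15 min RT preincubation of 1.5 nM cruzain with compound, then 2 uM Z-FR-AMC added; kinetic AMC fluorescence, 60 s delta. Triton X-100 0.01%, pH 5.5.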
# Active calls of the source: *; ? = inconclusive. Calls follow the shape of the dose curve; as a rule, active = well fitted curve in the direction sought with a large enough effect; inconclusive = small, poorly fitted or top-dose-only effect, or another doubt; inactive = no such curve, though single readings can be large; an effect the other way counts as inactive or inconclusive. Potency is read from the fitted curve at half-maximal effect.
SMILES,Cruzain noTriton,Cruzain inh Det
COCCN1C=C(C(=O)OC)C(c2cc(Br)c(OC)c(OC)c2)C(C(=O)OC)=C1,?,22µM*
CN(C)c1ccc(C(CNC(=O)c2ccccc2Br)c2c[nH]c3ccccc23)cc1 (configuration not stated),25µM*,-3%
CCN(CC)c1ccccc1,-6%,-1%
Cc1ccc(C(=O)Nc2nc(-c3cc(Cl)sc3Cl)cs2)cc1,?,5%
Cc1ccc(O)c(C=Nc2ccc3[nH]ncc3c2)c1,7%,?
C1CCN(c2nc(N3CCCCC3)nc(N3CCNCC3)n2)CC1,6%,4%
O=C(Nc1ccc(-n2nncc2-c2ccccc2)cc1)c1cccc(F)c1,9%,11%
O=C1CCCC2=C1C(c1ccc(Br)cc1)c1c([nH]c(=S)[nH]c1=O)N2 (configuration not stated),16µM*,18µM*
O=C(Cn1cnc2sc(-c3ccccc3)cc2c1=O)NCc1ccccc1,16µM*,1%
Cc1cc(C(=O)CSc2nn3c(=O)c(C(C)(C)C)nnc3s2)c(C)n1-c1ccc(F)cc1,13µM*,2%
COc1ccc(CCn2c3c(c(=O)[nH]c2=O)C(NC(=O)c2ccccc2)(C(F)(F)F)C(=O)N3)cc1OC (configuration not stated),8%,-2%
O=S(=O)(c1ccccc1)N1CCC[C@@]2(CCN(c3cccc(-c4ccccc4)c3)C2)C1,4µM*,1%
O=C(Cc1ccc(S(=O)(=O)N2CCCCC2)s1)Nc1ccc(F)c(F)c1,1%,-9%
COC(=O)Cn1c(=NC(=O)c2ccc([N+](=O)[O-])s2)sc2cc(Br)ccc21,10µM*,-4%
O=C(COC(=O)Cc1ccc(S(=O)(=O)N2CCCCC2)s1)Nc1ccc2c(c1)OCO2,10µM*,-10%
COc1cc(C(=O)NCC(c2cccs2)S(=O)(=O)c2ccc(F)cc2)cc(OC)c1OC (configuration not stated),?,-1%
Cc1cc(C)nc(SCc2nnc(SCC(=O)Nc3nc(-c4ccccc4)cs3)n2-c2ccccc2)n1,?,5%
COc1ccc2nccc(SCC(=O)O)c2c1,10%,0%
COc1c(OC(C)=O)ccc(/C=C/c2ccc3cccc(OCc4ccccc4)c3n2)c1[N+](=O)[O-],10µM*,-2%
Cc1ccc(Nc2sc(C(=O)c3ccccc3)c(N)c2C(N)=O)cc1,9%,-1%
COc1cccc2cc(/C(C)=N/Nc3nc(-c4cc(C)ccc4C)cs3)c(=O)oc12,5µM*,-16%
CCc1nnc(SC(CC)C(=O)Nc2cccc(OC)c2)c2cc3oc(C)cc3n12 (configuration not stated),12%,-2%
CC(=O)c1cccc(NC(=O)C2CCN(S(=O)(=O)c3ccc4[nH]c(=O)ccc4c3)CC2)c1,-3%,-4%
O=C(N/N=C/C=C\c1ccccc1[N+](=O)[O-])c1cccs1,-10%,-9%
CN(C)S(=O)(=O)c1cccc(NC(=O)COC(=O)c2ccc(Br)o2)c1,1%,-2%
SMILES,Cruzain noTriton,Cruzain inh Det
CCOC(=O)c1sc2ccccc2c1S(=O)(=O)N1CCN(c2cc(C)ccc2C)CC1,20µM*,-4%
COCCNC(=O)CSc1cn(CC(=O)N2CCCCCC2)c2ccccc12,-12%,-4%
COc1ccc2[nH]c3c(c2c1)CCN=C3C,13µM*,-12%
CCCC(=O)Nc1cccc(OCc2cc(=O)n3cccc(C)c3n2)c1,-14%,6%
CCn1ccc2c(OCC(=O)Nc3ccc(OC)cc3OC)cccc2c1=O,?,-1%
CCCCCC(=O)Nc1nc(C)c(-c2csc(Nc3ccc(Cl)cc3)n2)s1,13µM*,-6%
O=C(COc1ccc(/C=N/NC(=O)c2cc3ccccc3o2)cc1Cl)Nc1ccccc1,20µM*,22µM*
COc1cccc(CNC(=O)CCc2c(C)nc3c4c(C)cc(C)nc4nn3c2C)c1,10%,-2%
CCC1=C(C[C@H]2NCCc3ccccc32)C[C@@H]2c3cc(OC)c(OC)cc3CCN2C1,6%,0%
COc1ccc(N2C(=O)CSC23C(=O)N(CC(=O)NC2CCCCC2)c2ccccc23)cc1 (configuration not stated),0%,-2%
O=C(O)[C@@H]1[C@@H](C(=O)NCc2cccnc2)[C@@H]2C=C[C@@H]1O2,10%,0%
O=C(COC(=O)CCCNC(=O)c1ccc(Cl)cc1)Nc1cc(Cl)c(Cl)cc1Cl,-4%,-12%
Cc1ccccc1-c1cc(C(=O)Nc2sc(C)c(C)c2C(N)=O)c2ccccc2n1,20µM*,-15%
Cc1ccc2nc(N3CCN(c4ccc(F)cc4)CC3)c3nnnn3c2c1,-10%,-2%
COc1ccc(OC)c2sc(NC(=O)c3ccc(Br)s3)nc12,16µM*,-5%
COc1cc(CN(C(=O)COc2ccc(Cl)cc2)c2ccccn2)cc(OC)c1OC,?,-5%
CCCc1ccc(Oc2coc3cc(OCC(=O)Nc4ccccc4C)ccc3c2=O)cc1,6%,-4%
Cc1nc2cc(-c3ccc(Cl)cc3)nn2c(C)c1CCC(=O)N1CCN(c2ccccc2)CC1,-3%,3%
Cn1c(SCC(=O)Nc2ccccc2)nc(O)cc1=O,-11%,-4%
CCc1ccccc1NC(=O)Cn1c(=O)n(Cc2ccc3c(c2)OCO3)c(=O)c2ccc(C(=O)NC3CCCCC3)cc21,-9%,5%
CC1CC(C)CN(c2ccc(C(=O)OCC(=O)NC3CCCc4ccccc43)cc2[N+](=O)[O-])C1 (configuration not stated),?,1%
CNC(=O)c1cc2cccc(OC)c2oc1=O,-7%,-3%
O=C(O)[C@@H]1[C@@H]2C[C@@H]3[C@@H](OC(=O)[C@@H]31)[C@H]2Br,2%,-5%
Cc1cccc(N2CCN(C(=O)CN3C(=O)COc4ccc(S(=O)(=O)N5CCCCCC5)cc43)CC2)c1C,8%,-4%
O=C(Nc1ccccc1)c1cn(-c2ccccc2)nc1-c1ccccc1,29%,-5%
SMILES,Cruzain noTriton,Cruzain inh Det
C#CCSc1nc(-c2cccs2)ccc1C#N,-7%,-8%
CCS(=O)(=O)c1c(Nc2ccc(F)c(Cl)c2)sc(C(=O)c2ccccc2)c1N,-11%,-13%
CCC(=O)N1CCc2cc(CNS(=O)(=O)c3cc(Cl)ccc3OC)ccc21,14%,0%
CCCOc1ccc(C(=O)Nc2ccc(N3CCN(C(C)=O)CC3)cc2)cc1,?,-3%
COc1ccc(S(=O)(=O)Nc2ccccc2C(=O)Nc2nc(-c3ccc(F)cc3)cs2)cc1OC,20µM*,-14%
COc1ccc(NC(=O)c2ccc3c(c2)CCN3S(=O)(=O)c2ccc(C)cc2)cc1Cl,7.9µM*,1%
N/C(=N/O)c1nc(N2CCCC2)nc(N(c2ccccc2)c2ccccc2)n1,-2%,-12%
C/C(=N/Nc1nc(-c2ccc(Cl)cc2)cs1)c1cccs1,4µM*,?
CCOc1ccc(C(=O)Nc2ccc3nc(SCC(=O)N4CCOCC4)sc3c2)cc1,?,0%
CCc1ccc(OCCSc2nc3ccccc3n2CC(=O)N2CCCCC2)cc1,14%,-5%
COc1cc2c(cc1NC(=O)/C=C/c1cc(OC)c(OC)c(OC)c1)oc1ccccc12,?,-5%
CCc1ccc(CNC(=O)COc2cc(=O)n(CC)c3ccccc23)cc1,23%,-1%
CCC(CO)NC(=O)[C@@H]1C=C2c3cccc4[nH]cc(c34)C[C@H]2N(C)C1 (some centres not stated),?,-8%
CC(C)(C)OC(=O)NCCCC1=CC2=CC(=O)C(C)(OC(=O)c3cnc4ccccc4n3)C(=O)C2=CO1 (configuration not stated),-9%,0%
